# Measured values taken from ChEMBL document CHEMBL3988442, “University of Dundee, Small-Polar-MMV Screening Library” (2021).
# The whole screen tested about 48,000 compounds, of which about 13,000 (27%) showed an effect of 50% or more. Some of the results follow.
# Tested on: Wolbachia pipientis
# Experiment: Anti-Wolbachia Cell-Based Screen
# Type: functional
# Design: scale not given: in the data most compounds retested in dose-response had high values
# Conditions: 5 µM
row,SMILES,Percent Effect [%]
1,CCN(CC)C(=O)c1ccc(CNc2ncc(C#N)cc2Cl)cc1,2.172
2,CCOc1cc2c(cc1C(=O)O)CCC2,-16.22
3,Cl.Cl.O=C(CN1CCN(CC(O)C2CC2)CC1)NCc1ccccc1Cl (centres undefined),116.4
4,O=C(CCc1cc(Cl)no1)N1CCCCC1CCN1CCOCC1 (centres undefined),-7.331
5,c1cnn(CC2CN(Cc3ccc(-n4ccnc4)cc3)CCO2)c1 (centres undefined),-4.298
6,Cc1ccc(-c2nc(CN3CCCC3Cn3cc(C)cn3)no2)cc1 (centres undefined),3.147
7,NC(=O)C1CN(C(=O)Nc2ccccc2SC2CCCC2)CCO1 (centres undefined),100
8,CC(Cn1cccn1)NC(=O)NCc1ccc(S(C)(=O)=O)cc1 (centres undefined),102.2
9,CN(CCOc1cccc(S(C)(=O)=O)c1)CC(F)F,95.25
10,CC(C)c1nccn1CCCNC(=O)c1ccc(-c2cn[nH]c2)nc1,-8.447
11,Cc1cc(C)c2cc(CNCc3ccco3)c3nn(C)c(=O)n3c2c1,111.5
12,Fc1cnccc1CN1CCCC2(CCN(c3ncccn3)CC2)C1.O=C(O)C(F)(F)F,-3.022
13,COc1ncc(-c2nccn2CCN(C)C)cn1,-13.85
14,Cn1c(C(=O)NC(Cc2ccsc2)c2cccnc2)cc(=O)n(C)c1=O (centres undefined),166.4
15,O=C(CN1CCOCC1CC(=O)c1ccco1)NCc1ccccn1 (centres undefined),-22.29
16,COc1ccccc1C(C)CNC(=O)c1[nH]ncc1Br (centres undefined),42.12
17,CC(C)NC[C@H]1COCc2nc3cccnc3n21,-0.2965
18,CCC(NC(=O)c1c(C(=O)O)cnn1C)c1ccc(C)cc1C (centres undefined),109.1
19,Cc1cc(C)n(CC2(CNC(=O)C(c3ccccc3F)N(C)C)CC2)n1 (centres undefined),-12.38
20,Cc1cc(C[S+]([O-])CC(=O)NCc2cccc(Cl)c2)no1 (centres undefined),98
21,COCCNCc1cc2ccc(C)c(C)c2[nH]c1=O,110.6
22,Cc1ccc(S(=O)(=O)N2C[C@H]3C[C@H](NC(=O)c4ccnn4C)[C@H]3C2)cc1,-12.92
23,Cc1nc2ccc(C(=O)N3CCN(CCO)[C@@H]4CS(=O)(=O)C[C@@H]43)cc2o1,-12.01
24,O=C(C1CN(CC2CC2)CC12CCOCC2)N1CCCC1 (centres undefined),-4.912
25,CC(C)C(C)N(C(=O)Cn1nc2n(c1=O)CCCCC2)C1CC1 (centres undefined),119.1

row,SMILES,Percent Effect [%]
1,NC(=O)C1CCN(C(=O)CCCc2ccc(Cl)c(Cl)c2)CC1,-6.164
2,COc1ccc(C(=O)NC2COc3ccccc3C2)cc1OCC(=O)O (centres undefined),-8.358
3,c1ccc(Cn2cccn2)c(CN2CCCCC2CCn2ccnc2)c1 (centres undefined),-5.854
4,O=C(NC1CC1)[C@H]1C[C@H]2OCC[C@H]2N(CC2CCOCC2)C1.O=C(O)C(F)(F)F,0.97
5,O=C(c1cscn1)N1CCC2(CCCN(CCOc3ccccc3)C2)C1 (centres undefined),112
6,CC(C)Nc1ccnc(-c2ccnc3c2ccn3C)n1,-57.68
7,COc1ccc2cc(CN(C)CCN3CCCCC3=O)c(=O)[nH]c2c1,1.998
8,COC(=O)N1CCc2ccccc2C1C(=O)NCc1ccncc1 (centres undefined),5.289
9,NC(=O)COc1ccc(C2NC(=O)CN2Cc2ccc(Br)cc2)cc1 (centres undefined),110.3
10,CCS(=O)(=O)CC(=O)N1CCCC1c1noc(C2CC2)n1 (centres undefined),-5.674
11,CC(C)(C)Cc1noc2ncc(C(=O)N3CCC3)cc12,-0.07347
12,Cc1ncsc1CNc1cc(N2CCCC2CO)ncn1 (centres undefined),92.3
13,COc1c(Cl)cc(C(=O)NCc2n[nH]c(C)n2)cc1Cl,1.914
14,Cc1noc(C)c1C(=O)N1CC[C@H]2C[C@@H](c3ccncn3)O[C@@H]2C1,-6.202
15,O=C(NC1CCCNC1)c1cc(COc2cccc(C(F)(F)F)c2)[nH]n1 (centres undefined),2.713
16,CCc1nc(CN(C)C2CCN(CCOc3ccccc3)C2)no1 (centres undefined),109.8
17,CNC(=O)C1(Cc2cc(C(C)C)no2)CCN(Cc2cccnc2)C1 (centres undefined),113.2
18,COc1ccnc(N2CCC3(CC2)[C@H](O)C[C@@H]3OCCN(C)C)n1,-4.525
19,Cc1ccc(S(=O)(=O)N2CCC(O)(CN(C)C)C2)cc1 (centres undefined),128.7
20,CC(C)(C)NC(=O)Cn1nc(C2CC2)cc(C(F)(F)F)c1=O,-6.94
21,CC(C)c1ccc(C(=O)O)cc1S(=O)(=O)Nc1ccc(=O)n(C)c1,-9.9
22,COC(CNC(=O)c1ccc(NC(C)=O)cc1)c1cccc(Cl)c1 (centres undefined),-77.03
23,CNC(=O)CN(C)C(=O)Cc1csc(C(C)C)n1,-0.57
24,CN(C)C(=O)COCc1nnc2n1CCN(Cc1ccsc1)C2.O=C(O)C(F)(F)F,3.675
25,OCCNc1nccc(-c2c[nH]nc2-c2ccncc2)n1,131

row,SMILES,Percent Effect [%]
1,O=C(O)C(F)(F)F.O=C(O)C(F)(F)F.O=C(O)C(F)(F)F.c1coc(CN2CCC3(CC2)COCCN(CCN2CCCC2)C3)c1,10.77
2,Clc1cc(N2CCN(C3CCOCC3)CC2)nc2[nH]ccc12,109.8
3,C[S+]([O-])c1nncn1CC(=O)c1ccc(OC(F)F)cc1 (centres undefined),-3.882
4,Fc1cccc(-n2nc(C3CC3)nc2CCn2cnnn2)c1,-8.194
5,CCC(CO)N(Cc1cccs1)C(=O)CSC (centres undefined),-12.18
6,CC(c1cccc(-c2ncccc2C#N)c1)N(C)C (centres undefined),104.1
7,O=C(CCn1cncn1)N1CCCC(CO)(CCCc2ccccc2)C1 (centres undefined),16.2
8,Cc1nc2ccccc2nc1CN1CCOC(Cn2cccn2)C1 (centres undefined),77.13
9,CCOC(=O)N1CCCn2nc(C(=O)NCCN(C)C)cc2C1,-7.985
10,CN(CC(=O)Nc1ccncc1)CC1CCCN1c1cccnn1 (centres undefined),2.636
11,COC(=O)c1ccc(NC2CCN(CC(F)(F)F)C2=O)cc1C (centres undefined),4.628
12,O=C(COc1ccc2c(c1)CCC2)N1CCOCC1c1ncon1 (centres undefined),-4.669
13,CC(=O)N1[C@H](CN(C)C)C[C@@H]2CN(c3ncc(F)cn3)CC[C@@H]21.O=C(O)C(F)(F)F.O=C(O)C(F)(F)F,-11.57
14,c1ccc(-c2nnc([C@H]3CCN(C4CCOCC4)C3)o2)cc1,-19.45
15,CCCC1(CO)CCCN(C(=O)CN2CCN(CC)CC2)C1 (centres undefined),98.5
16,CN(C)C1CCCN(C(=O)NCCNC(=O)C2CCCCC2)C1 (centres undefined),2.915
17,Cc1nc(N)sc1C(=O)N1CCCC(COc2ccc(F)cc2)C1 (centres undefined),-20.41
18,CCn1nnc2c1C(COCCN(C)C)CN(c1nncs1)C2 (centres undefined),-7.006
19,CCCc1noc(C(C)N2CC(n3cccn3)C2)n1 (centres undefined),2.136
20,CCc1ccc(O)c(C(=O)N2CCN(CC(=O)N3CCCCC3)CC2)c1,-4.126
21,COCCOc1ccc(CNC2CCc3ncnn3C2)cc1OC (centres undefined),100.1999
22,O=C(N[C@H]1CN(C2CCOCC2)C[C@@H]1C1CC1)c1cc(O)no1,17.55
23,CC(C)CC(=O)N1CCN(c2cc(N(C)C)cnn2)CC1,10.83
24,Cc1ccc(CN2Cc3ccccc3O[C@]3(CC[C@H](CO)CC3)C2)o1.Cl,111.4
25,CC(C)N1CC(C(=O)NCCc2csc(-c3ccncc3)n2)CC1=O (centres undefined),2.271

row,SMILES,Percent Effect [%]
1,COc1ccc(F)cc1CN1CCCn2nc(CNS(C)(=O)=O)cc2C1,6.854
2,CN1CCN(C[C@@H]2OC[C@H]3CN(CCc4ccccc4)CC[C@H]32)CC1.O=C(O)C(F)(F)F.O=C(O)C(F)(F)F.O=C(O)C(F)(F)F,108.2
3,CCN(Cc1cc(Br)ccc1F)C(=O)C(C)NC(N)=O (centres undefined),-3.713
4,CCOc1ccc(NC(=O)c2ccc(C#N)cc2C)cc1CO,-12.77
5,Cc1cc(CNC(=O)NCC(O)c2cccc(F)c2)no1 (centres undefined),-1.718
6,CC(C)OCc1ncn2c1CN(CCO)CCC2.O=C(O)C(F)(F)F,-4.222
7,CCC(=O)N1CCC2(CC1)COc1ccccc1S(=O)(=O)N(C)C2,3.45
8,CN(C(=O)COC1CCCCC1)C1CCN(CC2CCOC2)CC1 (centres undefined),-5.016
9,CS(=O)(=O)N[C@@H]1CN(Cc2ccc3ccccc3c2)C[C@H]1O,117
10,CNC(=O)NC(=O)CNc1cc(C(=O)OC)cc(C(F)(F)F)c1,1.326
11,COCCNc1ccccc1CNC(=O)NCc1nc(C)c(C)s1,-3.267
12,CC(C)N1CCC(Cc2cncc(-c3cccc(C(=O)O)c3)n2)C1 (centres undefined),113.7
13,Cc1nnc(NC(=O)NCc2ccc(N3CCN(C)CC3)nc2)s1,5.046
14,CN1CC[C@H]2[C@H](C[C@@H](CN3CCCC3)N2c2nccs2)C1.O=C(O)C(F)(F)F.O=C(O)C(F)(F)F.O=C(O)C(F)(F)F,105.1
15,CCOc1c(Cl)cccc1NCc1cc(C)on1,3.225
16,Cc1cc(=O)n(C)cc1NC(=O)Cc1cc(F)ccc1F,0.6087
17,CN(C)C(=O)CN1CCOCC2(CCN(CC3CCOCC3)CC2)C1.O=C(O)C(F)(F)F.O=C(O)C(F)(F)F,8.025
18,CC(NCC1=Cc2cc(Cl)ccc2OC1)c1nnc2n1CCCC2 (centres undefined),8.386
19,CO[C@H]1CN(C(=O)c2ccc3c(c2)OCO3)[C@@H]2COC[C@H]12,-7.485
20,COCCn1c2c(ccc1=O)CCN(C(=O)Cc1cccs1)CC2,99.02
21,c1ccc(Cn2cncn2)c(CNCC2CNc3ccnn3C2)c1 (centres undefined),4.151
22,O=S(=O)(C1CC1)N1CC[C@]2(C[C@H](OCC3CCOCC3)CO2)C1,2.042
23,O=C(Cn1cnc(NC(=O)CC2CCCC2)n1)NCc1ccccc1,-4.841
24,O=C(O)C(F)(F)F.O=C1CO[C@@H]2CN(CC3CC3)C[C@H]2N1Cc1cccc(F)c1,2.959
